Laboratory results taken from PubChem BioAssay (Tox21).
Records with an inconclusive call do not appear. Values without a mark were called inactive. The source made the active and inactive calls. The call rests on the fitted dose curve; in most records, active means well fitted activation curve with a large enough effect in the repeat runs; inconclusive means weak or mixed curves; inactive means flat fitted curve, though single readings scatter.

assay: A CellTox Green Cytotoxicity Assay to monitor cytotoxicity in HepG2 cells - 16 hour (AID 1224876); conditions: CellTox Green fluorescence; series mostly up to 76.8 µM; cytotoxicity increase: at the top concentration; further: nearly all actives have a fitted effect of over 45% in size
Description: National Center for Advancing Translational Sciences [NCATS]
NIH Chemical Genomics Center [NCGC]
U.S. Environmental Protection Agency [EPA]
National Institutes of Environmental Health Sciences [NIEHS]
National Toxicology Program [NTP]
Cell-based models are critical for drug discovery. Determining the natural cytotoxic effects resulting from test compounds is an essential research activity. A CellTox Green Cytotoxicity Assay to monitor cytotoxicity in real time of continues cell culture during 40 hours of the compound treatment was used to screen Tox21 10K library compounds in HepG2 cells. CellTox Green Cytotoxicity Assay is a nonlytic, homogeneous, biofluorescent method to measure cytotoxicity in cell culture after experimental manipulation. The assay system uses a proprietary asymmetric cyanine dye that is excluded from viable cells but preferentially stains the dead cell's DNA. […] Viable cells produce no appreciable increases in fluorescence. Therefore, the fluorescence signal produced by the binding interaction with dead cell DNA is proportional to cytotoxicity.
The mixture of HepG2 cell suspension and reagents were dispensed at 600cells/6 ul/well in 1536-well tissue culture treated black solid bottom plates using a Multidrop dispenser. After the assay plates were incubated at a 37 C/5% CO2 incubator for 5 hours, 23 nL of compounds dissolved in DMSO, positive and negative controls was transferred to the assay plate by a pintool work station. The plates were incubated at 37 C for 40 hours. The fluorescence intensity were measured at 0h, 8h, 16h, 24h, 32h and 40h time points using ViewLux plate reader during compound treatment.
On the % scale 0 is the no-effect control and ±100 the full control effect; potency means the concentration at half of the fitted maximal effect.

Row | Structure (SMILES) | cytotoxicity increase | Potency
1 | Nc1cc(C(=O)O)c(O)c(S(=O)(=O)O)c1 | -1.45% | –
2 | Nc1ncn([C@H]2C[C@H](O)[C@@H](CO)O2)c(=O)n1 | 3.7% [at 35.3 µM] | –
3 | O=C(O)c1ccco1 | -6.55% | –
4 | C[C@H](CCC(=O)O)[C@H]1CC[C@H]2[C@@H]3CC[C@@H]4C[C@H](O)CC[C@]4(C)[C@H]3C[C@H](O)[C@]12C | 22.3% | –
5 | CCCCCCCCCCCCCCOS(=O)(=O)O | – | 34.7 µM (active)
6 | COC(C)(C)CCO | -9.38% | –
7 | Cc1c(N)cccc1[N+](=O)[O-] | -2.65% | –
8 | O=C(O)C1(C(=O)Nc2ccc(Cl)cc2Cl)CC1 | -4.8% | –
9 | C[N+]1(C)CCC(OC(=O)C(O)(c2ccccc2)C2CCCC2)C1 (stereo not given) | 21% [at 35.3 µM] | –
10 | C=C(C)C(=O)OCCOCC | 11.2% | –
11 | O=C(O)CNCC(=O)O | -9.02% [at 6.97 µM] | –
12 | OC[C@H]1O[C@@H](OCCc2ccc(O)cc2)[C@H](O)[C@@H](O)[C@@H]1O | -1.24% [at 35.3 µM] | –
13 | CCCCO | 0.412% | –
14 | C/C=C(/C(=C/C)c1ccc(OC(C)=O)cc1)c1ccc(OC(C)=O)cc1 | -0.0788% [at 35.3 µM] | –
15 | CCCCC | -11.1% | –
16 | CN(Cc1ccc(C(C)(C)C)cc1)Cc1cccc2ccccc12 | 19.9% [at 35.3 µM] | –
17 | OC(C#CCN1CCCC1)(c1ccccc1)c1ccccc1 | 3.4% [at 35.3 µM] | –
18 | O=C(OCCCCCCOC(=O)c1ccccc1)c1ccccc1 | -0.758% | –
19 | NCCCN1CCOCC1 | -0.235% | –
20 | CCCCCCc1ccc(-c2ccc(C#N)cc2)cc1 | -0.541% | –

Row | Structure (SMILES) | cytotoxicity increase | Potency
21 | c1ccc(-c2ccccn2)nc1 | -8.55% | –
22 | CC(COCCO)OCCO (stereo not given) | 3.7% | –
23 | Cc1cccc(C)c1OCC(=O)N[C@@H](Cc1ccccc1)[C@@H](O)C[C@H](Cc1ccccc1)NC(=O)[C@H](C(C)C)N1CCCNC1=O | -3.31% [at 35.3 µM] | –
24 | C=C(C)C(=O)OCCO | -0.286% | –
25 | CCOc1ccc(O)cc1 | -13.5% | –
26 | Nc1c(CC(=O)O)cccc1C(=O)c1ccc(Br)cc1 | 0.0145% [at 35.3 µM] | –
27 | Cc1oc(-c2ccccc2)nc1CCOc1cccc2c1ccn2CCC(=O)O | 1.55% | –
28 | OCCNCc1ccccc1 | -1.88% | –
29 | CC1=CCCC(C)(C)C12CCC(C)O2 (stereo not given) | -3.84% | –
30 | C=C1C(=C/C=C2\CCC[C@]3(C)[C@@H]([C@H](C)/C=C/[C@@H](O)C4CC4)CC[C@@H]23)C[C@@H](O)C[C@@H]1O | 2.06% [at 35.3 µM] | –
31 | NCC(=O)CCC(=O)O | -4.03% [at 35.3 µM] | –
32 | CNC(=O)CN(CCN(CCN(CC(=O)[O-])CC(=O)NC)CC(=O)[O-])CC(=O)[O-].O.[Gd+3] | -6.68% [at 35.3 µM] | –
33 | COc1ccc(C)cc1[N+](=O)[O-] | -2.75% | –
34 | O=C1OC(CN2CCOCC2)CN1/N=C/c1ccc([N+](=O)[O-])o1 (stereo not given) | -0.449% [at 35.3 µM] | –
35 | CCCCCCCC/C=C\CCCCCCCC(=O)OCC | 1.68% | –
36 | CNCCCCOc1ccccc1Cc1ccccc1 | – | 23.9 µM (active)
37 | CC(=O)[O][Al][O]C(C)=O | -15.6% | –
38 | CC(C)(COC(=O)c1ccccc1)COC(=O)c1ccccc1 | -0.652% | –
39 | NC(=O)C(c1ccccc1)(c1ccccc1)[C@@H]1CCN(CCc2ccc3c(c2)CCO3)C1 | – | 23.9 µM (active)
40 | NS(=O)(=O)c1ccc(N2CCCCS2(=O)=O)cc1 | -1.66% [at 35.3 µM] | –
